Screens (PubChem BioAssay)
COUP-TFII inh – inhibitors of human COUP-TFII (NR2F2). P24468. HEK293T NGFI-A luciferase reporter, luminescence. inhibition, % at 8.6 µM. 0.7% of 370,000 active. AID 686940;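 active means inhibition above a per-plate cutoff, mean inhibition of test wells between control levels plus 3 SD, cut at about 38% in these data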;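 further: cells cotransfected with COUP-TFII expression vector driving the NGFI-A reporter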
NCOA3 inh – inhibits human SRC3 coactivator | Q9Y6Q9 | HEK293 GAL4-SRC3 luciferase reporter, luminescence | inhibition, % at 3.6 µM | 0.17% of 360,000 active;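 active means inhibition above a per-campaign cutoff, the mean of all compounds plus 3 SD, cut at about 60% in these data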;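 further: higher means less SRC3-driven luciferase light from the GAL4 reporter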
SRC1 inh – inhibitors of human steroid receptor coactivator 1 (SRC1); Q15788; HEK293 GAL4-SRC1 luciferase reporter, luminescence; inhibition, % at 3.6 µM; 0.12% of 360,000 active;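 active means inhibition above the campaign mean plus 3 SD, with each screening campaign given its own cutoff, cut at about 60% in these data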
Target sequence (Q15788 whole entry, looked up, the tested form may be a part): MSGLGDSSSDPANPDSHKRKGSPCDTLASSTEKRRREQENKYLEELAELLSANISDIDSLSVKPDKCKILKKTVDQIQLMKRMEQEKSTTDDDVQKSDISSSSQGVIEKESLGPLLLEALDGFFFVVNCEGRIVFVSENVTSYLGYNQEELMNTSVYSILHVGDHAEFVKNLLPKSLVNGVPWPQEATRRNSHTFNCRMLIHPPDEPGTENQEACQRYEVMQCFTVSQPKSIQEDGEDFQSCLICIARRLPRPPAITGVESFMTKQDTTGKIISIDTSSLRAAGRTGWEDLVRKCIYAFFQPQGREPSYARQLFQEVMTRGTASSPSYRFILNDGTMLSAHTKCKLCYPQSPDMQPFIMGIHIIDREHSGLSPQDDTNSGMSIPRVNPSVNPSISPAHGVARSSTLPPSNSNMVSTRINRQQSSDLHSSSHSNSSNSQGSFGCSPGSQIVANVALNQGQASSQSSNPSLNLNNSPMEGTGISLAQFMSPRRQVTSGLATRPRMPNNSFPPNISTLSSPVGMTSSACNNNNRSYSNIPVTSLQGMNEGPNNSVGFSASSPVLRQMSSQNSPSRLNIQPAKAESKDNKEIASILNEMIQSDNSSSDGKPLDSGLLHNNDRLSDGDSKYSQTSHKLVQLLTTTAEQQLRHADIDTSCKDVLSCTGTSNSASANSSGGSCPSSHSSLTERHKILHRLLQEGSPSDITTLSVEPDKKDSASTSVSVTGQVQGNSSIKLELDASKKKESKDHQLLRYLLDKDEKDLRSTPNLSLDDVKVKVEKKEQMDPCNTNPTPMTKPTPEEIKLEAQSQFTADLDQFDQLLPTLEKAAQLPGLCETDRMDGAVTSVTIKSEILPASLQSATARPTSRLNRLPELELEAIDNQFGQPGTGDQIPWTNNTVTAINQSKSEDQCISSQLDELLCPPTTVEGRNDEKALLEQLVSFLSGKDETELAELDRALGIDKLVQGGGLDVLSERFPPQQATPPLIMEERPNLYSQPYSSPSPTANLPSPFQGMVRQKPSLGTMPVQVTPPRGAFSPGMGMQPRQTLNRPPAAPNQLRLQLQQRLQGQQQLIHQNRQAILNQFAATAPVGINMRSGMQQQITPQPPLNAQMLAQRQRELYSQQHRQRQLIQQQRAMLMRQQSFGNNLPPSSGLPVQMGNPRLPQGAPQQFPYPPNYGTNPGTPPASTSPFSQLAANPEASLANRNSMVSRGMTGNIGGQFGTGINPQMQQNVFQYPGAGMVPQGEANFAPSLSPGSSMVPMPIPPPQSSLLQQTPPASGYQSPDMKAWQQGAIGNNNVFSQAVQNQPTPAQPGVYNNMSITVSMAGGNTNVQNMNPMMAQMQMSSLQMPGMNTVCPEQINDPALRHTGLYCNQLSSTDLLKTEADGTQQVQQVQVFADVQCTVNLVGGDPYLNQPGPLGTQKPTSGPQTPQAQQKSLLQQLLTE
LRH-1 inv ag – suppresses constitutive activity of human LRH-1; O00482; HEK293T StAR-luciferase reporter, LRH-1 transfected, 24 h; inhibition, % at 3.6 µM; 0.13% of 360,000 active;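 active means inhibition above the mean inhibition of all tested compounds plus 3 SD, cut at about 73% in these data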
SRC2 inh – inhibits human steroid receptor coactivator 2; 0.17% of 370,000 active; HEK293 GAL4-SRC2 luciferase reporter, luminescence; Q15596; inhibition, % at 9 µM;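 active means inhibition above the mean inhibition of all tested compounds plus 3 SD, set per campaign, cut at about 52% in these data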
Gal4-VP16 ctr – inhibits VP16 reporter, flagging COUP-TFII antagonist hits | shares compounds with COUP-TFII inh | HEK293 Gal4-VP16 luciferase reporter, luminescence | inhibition, % at 8.5 µM | 25% of 2,500 active; in the data active means inhibition above about 13%
COUP-TFII conf – COUP-TFII (NR2F2) inhibition, confirmation assay; inhibition, % at 8.5 µM; HEK293 NGFI-A luciferase reporter, luminescence; 45% of 2,500 active; shares compounds with COUP-TFII inh;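 active means mean inhibition over three repeats above a set limit taken from the earlier primary screen, cut at about 38% in these data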
Hits are given with their value; n = inactive; x = not tested or not shown. Rows were chosen to be rich in hits. Some 0.81% of all compounds tested hit in one or more screens of this group.

SMILES | COUP-TFII inh | NCOA3 inh | SRC1 inh | LRH-1 inv ag | SRC2 inh | Gal4-VP16 ctr | COUP-TFII conf
COc1ccc(NS(=O)(=O)c2cccc(C(=O)OCC(=O)N3CCN(c4ccc(OC)cc4)CC3)c2)cc1 | 39 | n | n | n | n | n | n
O=C(NCc1ccncc1)C(=O)N/N=C/c1ccc(OCc2ccccc2)cc1 | n | n | n | n | n | x | x
CN(C)c1ccc(N=Nc2nc3ccccc3n2C)cc1 | 61 | n | n | n | n | n | n
CCn1cc(CN(C)S(=O)(=O)c2cccc([N+](=O)[O-])c2)cn1 | n | n | n | n | n | x | x
CC(=C\c1ccccc1)/C=C1/SC(=S)N(CCCC(=O)O)C1=O | 38 | n | n | n | 53 | 73 | 51
COC(=O)[C@@]12CCCCC=C1N(CCc1ccc(Cl)cc1)C(=O)[C@H]2CC(=O)NCCCCc1ccccc1 | n | x | x | x | n | x | x
COCC(=O)N(C)[C@H]1C[C@H]2c3[nH]c4cccc(-c5cccc(F)c5)c4c3CCN2C(=O)[C@H]1[C@H](C)O | n | x | x | x | n | x | x
COc1ccc(-c2[nH]c3ccccc3c2SCCNC(=O)c2ccccc2)cc1 | n | n | n | n | n | x | x
NC(=O)c1ccsc1NC(=O)COC(=O)Cc1c[nH]c2ccccc12 | n | n | n | n | n | x | x
COc1ccc(CCNc2c(C)c(C)nc3ncnn23)cc1 | 65.6 | n | n | n | n | n | 52.0
COc1ccc(CCC(=O)Nc2ccc(OC)c(S(=O)(=O)N3CCCCC3)c2)cc1OC | n | n | n | n | n | x | x
O=C(CSc1nnc(-c2ccccn2)n1Cc1ccco1)Nc1ccc(Oc2ccccc2)cc1 | n | x | x | x | n | x | x
CC1CCN(S(=O)(=O)c2cc(C(=O)N3CCN(c4ccccc4)CC3)ccc2Br)CC1 | 47.0 | n | n | n | n | n | 44.7
O=C(NCc1ccccc1)c1cc(C2CCCN(C(=O)C3CC3)C2)on1 (centres undefined) | n | n | n | n | n | x | x
O=C(N/N=C/c1sc(N2CCOCC2)nc1-c1ccccc1)c1cccc(S(=O)(=O)N2CCOCC2)c1 | 54 | 72 | 66 | 75 | n | n | 50
Cn1cc(/C=C/c2cc[n+](C)cc2)c2cc(Cl)ccc21 | 59 | n | n | n | n | n | n
CCCNC(=O)c1cn(CC)c2cc(N3CCN(C(=O)c4ccco4)CC3)c(F)cc2c1=O | n | n | n | n | n | x | x
Cc1ccc2nc(NC(=O)CSCC(=O)OCC(=O)c3ccccc3)sc2c1 | 77.2 | n | n | n | 73.3 | 79.1 | 59.5
COC(=O)c1cnn(-c2ccc(F)cc2F)c1/C=N/NC(=S)Nc1ccccc1 | 48 | x | x | x | x | n | n
CN(C)c1ccc(C(=S)Nc2ccccc2)cc1 | 46.3 | n | n | n | n | n | n
O=S1(=O)c2ccc(Br)cc2OC[C@@H](Cc2ccccc2)N1Cc1cn(Cc2ccc(F)cc2)nn1 | n | x | x | x | n | x | x
CCN(CC)c1ccc(/C=C/c2ccc3ccc(OC)cc3[n+]2CC)cc1 | 51 | n | n | 74 | n | 20 | 67
COc1ccc(COc2ccccc2C(=O)NCc2ccccc2)cc1F | 41 | n | n | n | n | n | n
COc1ccccc1C(=O)NC(=S)Nc1ccc(N2CCN(C(=O)c3ccco3)CC2)cc1 | n | n | n | n | n | x | x
O=C(O)CCC(=O)c1ccc2c(c1)OCCO2 | n | n | n | n | n | x | x
SMILES | COUP-TFII inh | NCOA3 inh | SRC1 inh | LRH-1 inv ag | SRC2 inh | Gal4-VP16 ctr | COUP-TFII conf
COc1ccc(CNC(=O)c2cccc3c(-c4cccnc4)coc23)cc1OC | 82 | n | n | n | n | n | 75
COc1cccc(OC)c1NC(=O)Cc1nn(C)c(=O)c2ccccc12 | n | n | n | n | n | x | x
COC(=O)CC#C[C@H](C)[C@@H](NS(C)(=O)=O)C1CCCCC1 | n | x | x | x | n | x | x
COCCn1c(C)cc(C(=O)COc2nc3ccccc3nc2C)c1C | 67 | n | n | n | n | n | 47
Cc1cccnc1CN1CCN(C(=O)c2cc(COc3ccc4ncccc4c3)on2)CC1 | 63 | n | n | n | n | n | 38
Cc1ccc(C)c(-c2nc3cc(N)ccc3o2)c1 | 42 | n | n | n | 55 | n | n
O=C(NCc1cccc(Cl)c1)c1cc(COc2ccc3ncccc3c2)on1 | 68 | n | n | n | n | n | 55
O=C(Nc1ccn(Cc2ccccc2F)n1)c1ccc(COc2ccccc2Cl)cc1 | 61 | n | n | n | n | n | n
CC[C@@]1(O)C(=O)OCc2c1cc1n(c2=O)Cc2cc3c(N)cccc3nc2-1 | n | 73 | n | 91 | n | x | x
CC1(C)CC2CC(C)(CN2S(=O)(=O)c2ccc(C(=O)Nc3ccc(S(=O)(=O)N4CCOCC4)cc3)cc2)C1 (centres undefined) | 53 | n | n | n | n | n | 64
O=C(Nc1ccc(OCc2ccccc2)cc1)c1cccnc1 | n | n | n | n | n | x | x
Cc1nn(-c2ccc(NC(=O)c3ccncc3)cc2)c(C)c1Cl | 67 | n | n | n | n | n | 58
CC(C)(C)OC(=O)NC1CCN(c2nc(-c3ccc(Br)cc3)cs2)CC1 | 38.6 | x | x | x | x | n | n
COc1cc(CCC(=O)Nc2ccc(C)c(S(=O)(=O)N3CCCCCC3)c2)cc(OC)c1OC | 54 | n | n | n | n | n | n
CC(=O)c1ccc(OCC(=O)Nc2cccc(S(=O)(=O)N3CCCC3)c2)cc1 | 42.8 | n | n | n | n | n | n
Cc1cc(C)cc(OCC(O)CN2CCC(CN3C(=O)c4cccc5cccc(c45)C3=O)CC2)c1 (centres undefined) | 73 | n | n | n | n | n | 40
CC(C)c1ccc(/C=N/Nc2ccc(C(=O)O)cc2)cc1 | 51.8 | n | n | n | n | n | 37.4
CCn1c(COc2ccccc2)nnc1SCC(=O)Nc1ccc(S(=O)(=O)Nc2cc(C)nc(C)n2)cc1 | n | x | x | x | n | x | x
Clc1ccccc1C1=Nn2c(nnc2-c2ccncc2)SC1 | 40 | 66 | n | n | 54 | n | n
CCc1nc2ccccc2c(C(=O)OCC(=O)Nc2ccc(S(=O)(=O)N3CCOCC3)cc2)c1C | n | n | n | n | n | x | x
COc1cccc(/C=N/Nc2ccc(C(=O)O)cc2)c1O | 69 | 79 | 76 | n | 79 | 65 | 92
C=CCN=C1NC(c2ccccc2C(F)(F)F)C(C(=O)OC)=C(C)N1Cc1cccc(C(F)(F)F)c1 (centres undefined) | n | x | x | x | n | x | x
CC(C)CN(CC(C)C)C(=O)c1ccc2c(c1)NC(=O)C(C)(C)O2 | n | x | x | x | n | x | x
CC(C)C[C@@H]1COc2cc(Br)ccc2S(=O)(=O)N1Cc1cn(Cc2ccc(Cl)cc2)nn1 | n | x | x | x | n | x | x
